Data on 40 molecules can be found in PubChem BioAssay (Tox21).

A number with no mark means an inactive call. Entries that show only a call come without a potency. Active and inactive are the calls of the source. Calls follow the shape of the full dose curve.

Chain of Muscarinic acetylcholine receptor M1 (Homo sapiens) (P11229 whole entry, looked up): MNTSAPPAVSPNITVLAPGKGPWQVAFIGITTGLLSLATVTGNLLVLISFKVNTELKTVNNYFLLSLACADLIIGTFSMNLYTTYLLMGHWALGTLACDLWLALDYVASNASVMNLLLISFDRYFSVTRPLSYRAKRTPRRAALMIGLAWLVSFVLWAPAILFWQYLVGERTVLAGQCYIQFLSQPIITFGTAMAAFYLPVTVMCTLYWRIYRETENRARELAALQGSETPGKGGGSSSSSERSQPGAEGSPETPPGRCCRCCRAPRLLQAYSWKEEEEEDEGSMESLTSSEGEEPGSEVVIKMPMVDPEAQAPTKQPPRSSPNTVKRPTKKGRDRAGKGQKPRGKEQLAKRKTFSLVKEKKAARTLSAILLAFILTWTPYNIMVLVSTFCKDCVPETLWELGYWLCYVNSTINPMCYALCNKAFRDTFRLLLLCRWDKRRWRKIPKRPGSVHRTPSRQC

This experiment concerns the target Muscarinic acetylcholine receptor M1 (Homo sapiens) (UniProt P11229). Description: Cholinergic receptor muscarinic 1 (CHRM1) small molecule agonists, cell-based qHTS assay (AID 1963589). Also: nearly all actives have a fitted effect of over 35% in size. The note with it: CHRM1-CHO cells, agonist mode, calcium flux fluorescence; series mostly up to 76.8 µM. The text has this:
National Center for Advancing Translational Sciences [NCATS]
Division of Preclinical Innovation [DPI]
U.S. Environmental Protection Agency [EPA]
National Institutes of Environmental Health Sciences [NIEHS]
National Toxicology Program [NTP]
U.S. Food and Drug Administration [FDA]
The CHRM1 is a muscarinic receptor. This receptor plays a crucial role in learning and memory processes and has long been identified as a promising therapeutic target for the improvement of cognitive decline in Alzheimer's disease (AD). The CHRM1-CHO cell line stably expressing human muscarinic acetylcholine receptor M1 (CHRM1) can be used for screening agonists and antagonists of interactions between CHRM1 and its ligands. The CHRM1-CHO Calcium Flux Assay is a homogeneous fluorescence-based assay for detecting the intracellular calcium level using FDSS kinetic plate reader system.
CHRM1-CHO cells were dispensed at 1000 cells/3uL/well in 1536-well black-clear bottom plates using a Multidrop Dispenser. After the assay plates were incubated at a 37 C/5% CO2 incubator for 18 h, 3 uL of Dye Loading Buffer was transferred to the assay plate by a Flying Reagent Dispenser. The assay plates were incubated at 37 C for 1h. For agonist mode, 23 nL of compounds dissolved in DMSO, positive controls or DMSO only was transferred to the assay plate by a pin tool. […] Each test compound was measured at 15 concentrations in three independent runs.
Take `OC1OC[C@@H](O)[C@H](O)[C@H]1O` (stereo not given in full): the Potency result was “inactive”. As for `CC[C@]12CCCN3CCc4c(n(c5ccccc45)[C@@](O)(C(=O)OC)C1)[C@@H]32`, the Potency entry was “inactive”.

As to `Nc1ccncc1N`, the Potency entry was “inactive”. With `Cc1ccccc1N=O`, the Potency result was “inactive”. Regarding `C=CC(C)(CCC=C(C)C)OC=O` (stereo not given), the Potency entry was “inactive”.

For the molecule `CC(=O)OC/C=C(\C)CC/C=C(\C)CCC=C(C)C`, the Potency result is “inactive”. Turning to `CN(CC1(C)CCCO1)S(=O)(=O)c1ccc(Cl)c(S(N)(=O)=O)c1` (stereo not given), the Potency entry is “inactive”. `CC(C)(CCl)c1ccccc1`: the Potency entry is “inactive”. Still for that read-out and setting: the value for `CN(C)CCCN(C)CCCN(C)C` was “inactive”; that for `COCC(O)CO` (stereo not given) was “inactive”; that for `OCC1CCC(CO)CC1` (stereo not given) was “inactive”. For the molecule `COC(=O)c1ccccc1C`, the Potency result is “inactive”. The same measure, in the same setting: the value for `CC1=CC(=O)NS(=O)(=O)O1` was “inactive”; that for `O=C(O)/C=C/c1ccc(Cn2ccnc2)cc1` was “inactive”.

In the case of `CCCCCCCCCCCCCCCC(=O)OC`, the activation was -0.393% [at 15.8 µM]. As for `NS(=O)(=O)c1ccccc1OC(F)(F)F`, the Potency result was “inactive”. On to `NC(=O)c1ncn([C@@H]2O[C@H](CO)[C@@H](O)[C@H]2O)c1O`, for which the Potency entry is “inactive”. In the case of `Cc1ccc(C=O)cc1`, the Potency result was “inactive”.

With `CC(C)(CO)[C@@H](O)C(=O)NCCC(=O)O`, the Potency result was “inactive”.

`CC(=O)O[C@H]1C[C@@H]2CC[C@@]1(C)C2(C)C`: the Potency result is “inactive”. Regarding `CC1(C)[C@@H]2CC[C@]3(C2)[C@@H]1C(=O)CCC3(C)C`, the Potency result is “inactive”.

`CCCC/C=C\CCCCCCCCCC=O`: the Potency result is “inactive”. On to `CC(=O)OCCN(CCOC(C)=O)c1ccc(N=Nc2ccc([N+](=O)[O-])cc2C#N)cc1`, for which the Potency result is “inactive”.

With `O=C(Oc1ccccc1)c1ccc(O)cc1`, the Potency result is “inactive”. Same read-out and setting: the value for `O=S(=O)(O)c1cccc2ccccc12` was “inactive”; that for `CCCCCOC(C)=O` was “inactive”. As for `CCCCCCCCCCCC(=O)OC[C@@H](O)[C@H]1OC[C@H](OCCO)[C@H]1OCCO`, the Potency result was “inactive”.

`CCSC(=O)N(CC(C)C)CC(C)C`: the Potency entry is “inactive”. Consider `COc1ccc2nc(N)sc2c1`, for which the Potency result is “inactive”. Turning to `Cc1ccc(N=Nc2c(O)ccc3ccccc23)c(C)c1`, the Potency entry is “inactive”. For `CCCCCCCCCCCCCCCCC`, the Potency result is “inactive”. Take `O=C(O)c1cccc(C(F)(F)F)c1`: the Potency result is “inactive”. `CC(=O)N[C@@H](Cc1ccc(O)cc1)C(=O)O`: the Potency result is “inactive”.

For `c1ccc2cc3c4ccccc4c4ccccc4c3cc2c1`, the Potency result is “inactive”.

`CCCCCCCC(=O)N(C)C`: the Potency entry was “inactive”. As for `CCCCC1CCC(O)CC1` (stereo not given), the Potency entry was “inactive”. Turning to `CC(C)OC(C)C`, the Potency entry is “inactive”. Regarding `OCCOc1ccc(OCCO)cc1`, the Potency entry was “inactive”.

With `CCC(N)(CO)CO`, the Potency result is “inactive”.

For the molecule `COc1cc(OC)nc(O[C@H](C(=O)O)C(OC)(c2ccccc2)c2ccccc2)n1`, the Potency entry is “inactive”.
